A number with no mark means an inactive call.
What was measured:
Experiment in all cases: log2 ratio of Biotin-Ahx-Ub-VS probe labelling (fragment/DMSO); higher = less target engagement (more negative = stronger competition), active = hit call of the paper (q ≤ 0.05, log2 ratio ≤ -1)
Conditions in all cases: compound concentration: 200 uM; treatment time: 3 h
[1] = target: UniProt O00507
Method in brief: (§1)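 The table lists average log2 ratios of fragment over vehicle, from an unpaired t-test on global-median-normalised Spectronaut label-free quantities. Proteins with ≥2 unique peptides were used. Samples were HEK293T lysate (495 µg) treated in triplicate with fragment at 200 µM or vehicle for 3 h, then with Biotin-Ahx-Ub-VS (0.5 µM final) for 1 h, with labelled DUBs NeutrAvidin-enriched and run by diaPASEF LC-MS/MS.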

[2] = target: UniProt P51784
Method in brief: as §1

[3] = target: T1, UniProt Q5T2D3
T1 sequence (whole entry): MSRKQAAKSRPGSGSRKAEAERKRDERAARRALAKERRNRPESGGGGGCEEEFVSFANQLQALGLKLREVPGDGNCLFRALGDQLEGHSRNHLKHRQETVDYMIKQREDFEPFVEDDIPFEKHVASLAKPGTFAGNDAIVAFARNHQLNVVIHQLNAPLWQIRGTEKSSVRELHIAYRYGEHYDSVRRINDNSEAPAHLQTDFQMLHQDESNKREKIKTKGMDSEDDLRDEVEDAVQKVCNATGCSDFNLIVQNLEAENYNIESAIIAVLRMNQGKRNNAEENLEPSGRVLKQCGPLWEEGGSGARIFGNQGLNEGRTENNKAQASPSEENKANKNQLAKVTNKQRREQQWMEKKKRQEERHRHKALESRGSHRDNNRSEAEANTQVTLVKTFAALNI
Method in brief: as §1

[4] = target: T2, UniProt Q8TE49
T2 sequence (whole entry): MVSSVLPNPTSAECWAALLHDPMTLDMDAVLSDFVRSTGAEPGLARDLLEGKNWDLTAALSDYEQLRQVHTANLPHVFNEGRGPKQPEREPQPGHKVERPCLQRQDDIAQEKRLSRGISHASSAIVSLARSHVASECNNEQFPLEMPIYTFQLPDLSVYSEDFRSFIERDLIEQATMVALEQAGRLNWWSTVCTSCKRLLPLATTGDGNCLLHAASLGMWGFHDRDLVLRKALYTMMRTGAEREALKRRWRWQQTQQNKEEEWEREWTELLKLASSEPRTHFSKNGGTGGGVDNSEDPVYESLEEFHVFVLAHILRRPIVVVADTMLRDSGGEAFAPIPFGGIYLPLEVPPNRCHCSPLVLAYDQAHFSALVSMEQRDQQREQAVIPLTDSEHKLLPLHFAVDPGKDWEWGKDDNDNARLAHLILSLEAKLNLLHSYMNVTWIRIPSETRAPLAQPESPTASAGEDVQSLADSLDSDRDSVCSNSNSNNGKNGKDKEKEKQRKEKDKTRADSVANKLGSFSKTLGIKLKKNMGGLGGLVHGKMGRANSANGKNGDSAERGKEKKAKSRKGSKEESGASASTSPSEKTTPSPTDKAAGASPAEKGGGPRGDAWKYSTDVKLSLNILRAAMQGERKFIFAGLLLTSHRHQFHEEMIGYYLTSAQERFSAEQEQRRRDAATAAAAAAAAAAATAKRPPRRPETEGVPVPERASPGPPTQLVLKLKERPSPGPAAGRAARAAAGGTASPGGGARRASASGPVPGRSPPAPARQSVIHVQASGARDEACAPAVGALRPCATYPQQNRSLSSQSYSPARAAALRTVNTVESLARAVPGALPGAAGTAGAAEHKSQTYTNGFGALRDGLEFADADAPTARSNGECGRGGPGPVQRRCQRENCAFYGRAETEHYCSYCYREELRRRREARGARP
Method in brief: as §1

[5] = target: T3, UniProt Q9P2H5
T3 sequence (whole entry): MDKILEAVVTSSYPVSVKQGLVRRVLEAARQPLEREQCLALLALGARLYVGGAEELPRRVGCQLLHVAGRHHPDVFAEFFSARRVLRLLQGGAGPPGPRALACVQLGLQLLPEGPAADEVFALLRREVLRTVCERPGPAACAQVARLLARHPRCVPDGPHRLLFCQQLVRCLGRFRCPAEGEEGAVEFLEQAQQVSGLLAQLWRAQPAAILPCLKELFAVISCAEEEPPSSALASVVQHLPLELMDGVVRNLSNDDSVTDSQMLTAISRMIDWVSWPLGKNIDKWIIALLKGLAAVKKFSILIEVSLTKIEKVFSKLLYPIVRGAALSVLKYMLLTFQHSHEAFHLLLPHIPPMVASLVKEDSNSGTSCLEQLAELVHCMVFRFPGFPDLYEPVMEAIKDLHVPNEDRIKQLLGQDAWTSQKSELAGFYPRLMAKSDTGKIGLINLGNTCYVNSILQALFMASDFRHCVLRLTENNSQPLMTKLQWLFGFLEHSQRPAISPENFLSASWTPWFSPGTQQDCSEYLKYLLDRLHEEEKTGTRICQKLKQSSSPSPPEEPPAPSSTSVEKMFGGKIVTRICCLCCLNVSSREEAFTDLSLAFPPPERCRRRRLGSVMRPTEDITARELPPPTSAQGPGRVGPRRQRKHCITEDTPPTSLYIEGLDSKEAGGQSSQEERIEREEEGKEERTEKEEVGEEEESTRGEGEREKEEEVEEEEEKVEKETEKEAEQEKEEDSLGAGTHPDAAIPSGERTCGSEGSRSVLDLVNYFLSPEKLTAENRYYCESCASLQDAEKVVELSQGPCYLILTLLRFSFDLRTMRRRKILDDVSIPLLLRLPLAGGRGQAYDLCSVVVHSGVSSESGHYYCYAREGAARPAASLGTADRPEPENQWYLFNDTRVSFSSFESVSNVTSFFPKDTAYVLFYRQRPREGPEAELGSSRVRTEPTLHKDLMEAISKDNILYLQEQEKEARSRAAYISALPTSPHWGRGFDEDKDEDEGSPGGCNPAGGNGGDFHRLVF
Method in brief: as §1

[6] = target: T4, UniProt Q9UGI0
T4 sequence (whole entry): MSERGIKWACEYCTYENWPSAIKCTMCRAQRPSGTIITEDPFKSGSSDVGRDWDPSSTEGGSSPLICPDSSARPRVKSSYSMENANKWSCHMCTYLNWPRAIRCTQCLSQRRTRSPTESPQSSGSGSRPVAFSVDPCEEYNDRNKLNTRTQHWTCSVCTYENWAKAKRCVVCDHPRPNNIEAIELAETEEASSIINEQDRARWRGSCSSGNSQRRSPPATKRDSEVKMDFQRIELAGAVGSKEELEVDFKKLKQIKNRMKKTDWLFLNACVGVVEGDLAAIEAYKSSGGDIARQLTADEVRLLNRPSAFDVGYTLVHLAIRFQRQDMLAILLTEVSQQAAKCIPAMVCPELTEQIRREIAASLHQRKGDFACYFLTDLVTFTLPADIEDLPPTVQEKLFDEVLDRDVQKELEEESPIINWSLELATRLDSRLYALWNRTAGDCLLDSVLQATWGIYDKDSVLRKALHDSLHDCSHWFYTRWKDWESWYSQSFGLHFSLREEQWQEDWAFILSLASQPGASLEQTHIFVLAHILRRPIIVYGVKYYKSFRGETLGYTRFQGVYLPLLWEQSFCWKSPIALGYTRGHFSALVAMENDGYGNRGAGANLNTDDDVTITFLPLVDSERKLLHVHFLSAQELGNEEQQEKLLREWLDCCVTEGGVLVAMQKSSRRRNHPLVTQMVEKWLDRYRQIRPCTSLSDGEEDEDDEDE
Method in brief: as §1

[7] = target: T5, YOD1 (UniProt Q5VVQ6)
T5 sequence (whole entry): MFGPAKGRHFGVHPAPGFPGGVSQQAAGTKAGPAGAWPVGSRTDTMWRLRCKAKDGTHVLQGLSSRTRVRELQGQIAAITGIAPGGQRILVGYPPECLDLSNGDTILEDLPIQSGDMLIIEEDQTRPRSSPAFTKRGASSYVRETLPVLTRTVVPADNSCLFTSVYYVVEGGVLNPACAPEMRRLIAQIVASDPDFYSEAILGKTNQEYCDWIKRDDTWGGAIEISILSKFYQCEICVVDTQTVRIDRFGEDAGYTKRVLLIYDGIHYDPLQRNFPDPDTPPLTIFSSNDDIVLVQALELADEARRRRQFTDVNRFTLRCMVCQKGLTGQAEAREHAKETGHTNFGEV
Method in brief: as §1

UniProt P51784, sequence (P51784 whole entry): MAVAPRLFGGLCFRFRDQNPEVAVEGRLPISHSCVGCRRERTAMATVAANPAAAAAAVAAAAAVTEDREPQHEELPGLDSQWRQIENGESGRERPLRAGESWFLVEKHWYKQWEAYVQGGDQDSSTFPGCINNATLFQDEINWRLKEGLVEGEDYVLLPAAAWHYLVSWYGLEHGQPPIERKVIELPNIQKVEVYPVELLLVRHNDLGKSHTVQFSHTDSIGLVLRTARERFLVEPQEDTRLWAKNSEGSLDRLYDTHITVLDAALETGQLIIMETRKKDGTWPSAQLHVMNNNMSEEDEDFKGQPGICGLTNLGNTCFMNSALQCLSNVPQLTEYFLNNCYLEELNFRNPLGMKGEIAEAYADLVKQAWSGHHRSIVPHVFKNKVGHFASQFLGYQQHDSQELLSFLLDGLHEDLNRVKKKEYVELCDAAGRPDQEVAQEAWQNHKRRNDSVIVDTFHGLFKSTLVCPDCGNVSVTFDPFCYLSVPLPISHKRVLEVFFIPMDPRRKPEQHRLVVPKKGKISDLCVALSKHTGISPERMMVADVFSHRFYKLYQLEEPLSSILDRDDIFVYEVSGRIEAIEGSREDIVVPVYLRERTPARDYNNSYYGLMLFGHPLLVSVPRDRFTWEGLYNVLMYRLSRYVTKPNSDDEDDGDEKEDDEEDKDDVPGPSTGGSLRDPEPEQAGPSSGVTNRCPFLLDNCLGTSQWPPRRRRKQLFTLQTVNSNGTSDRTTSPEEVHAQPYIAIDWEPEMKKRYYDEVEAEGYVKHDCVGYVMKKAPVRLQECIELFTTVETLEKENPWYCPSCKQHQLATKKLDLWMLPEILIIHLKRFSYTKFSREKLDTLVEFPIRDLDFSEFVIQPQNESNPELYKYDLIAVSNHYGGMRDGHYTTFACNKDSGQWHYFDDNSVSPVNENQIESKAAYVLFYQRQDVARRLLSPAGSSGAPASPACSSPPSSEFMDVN
UniProt O00507, sequence (O00507 whole entry, the tested form may be a part): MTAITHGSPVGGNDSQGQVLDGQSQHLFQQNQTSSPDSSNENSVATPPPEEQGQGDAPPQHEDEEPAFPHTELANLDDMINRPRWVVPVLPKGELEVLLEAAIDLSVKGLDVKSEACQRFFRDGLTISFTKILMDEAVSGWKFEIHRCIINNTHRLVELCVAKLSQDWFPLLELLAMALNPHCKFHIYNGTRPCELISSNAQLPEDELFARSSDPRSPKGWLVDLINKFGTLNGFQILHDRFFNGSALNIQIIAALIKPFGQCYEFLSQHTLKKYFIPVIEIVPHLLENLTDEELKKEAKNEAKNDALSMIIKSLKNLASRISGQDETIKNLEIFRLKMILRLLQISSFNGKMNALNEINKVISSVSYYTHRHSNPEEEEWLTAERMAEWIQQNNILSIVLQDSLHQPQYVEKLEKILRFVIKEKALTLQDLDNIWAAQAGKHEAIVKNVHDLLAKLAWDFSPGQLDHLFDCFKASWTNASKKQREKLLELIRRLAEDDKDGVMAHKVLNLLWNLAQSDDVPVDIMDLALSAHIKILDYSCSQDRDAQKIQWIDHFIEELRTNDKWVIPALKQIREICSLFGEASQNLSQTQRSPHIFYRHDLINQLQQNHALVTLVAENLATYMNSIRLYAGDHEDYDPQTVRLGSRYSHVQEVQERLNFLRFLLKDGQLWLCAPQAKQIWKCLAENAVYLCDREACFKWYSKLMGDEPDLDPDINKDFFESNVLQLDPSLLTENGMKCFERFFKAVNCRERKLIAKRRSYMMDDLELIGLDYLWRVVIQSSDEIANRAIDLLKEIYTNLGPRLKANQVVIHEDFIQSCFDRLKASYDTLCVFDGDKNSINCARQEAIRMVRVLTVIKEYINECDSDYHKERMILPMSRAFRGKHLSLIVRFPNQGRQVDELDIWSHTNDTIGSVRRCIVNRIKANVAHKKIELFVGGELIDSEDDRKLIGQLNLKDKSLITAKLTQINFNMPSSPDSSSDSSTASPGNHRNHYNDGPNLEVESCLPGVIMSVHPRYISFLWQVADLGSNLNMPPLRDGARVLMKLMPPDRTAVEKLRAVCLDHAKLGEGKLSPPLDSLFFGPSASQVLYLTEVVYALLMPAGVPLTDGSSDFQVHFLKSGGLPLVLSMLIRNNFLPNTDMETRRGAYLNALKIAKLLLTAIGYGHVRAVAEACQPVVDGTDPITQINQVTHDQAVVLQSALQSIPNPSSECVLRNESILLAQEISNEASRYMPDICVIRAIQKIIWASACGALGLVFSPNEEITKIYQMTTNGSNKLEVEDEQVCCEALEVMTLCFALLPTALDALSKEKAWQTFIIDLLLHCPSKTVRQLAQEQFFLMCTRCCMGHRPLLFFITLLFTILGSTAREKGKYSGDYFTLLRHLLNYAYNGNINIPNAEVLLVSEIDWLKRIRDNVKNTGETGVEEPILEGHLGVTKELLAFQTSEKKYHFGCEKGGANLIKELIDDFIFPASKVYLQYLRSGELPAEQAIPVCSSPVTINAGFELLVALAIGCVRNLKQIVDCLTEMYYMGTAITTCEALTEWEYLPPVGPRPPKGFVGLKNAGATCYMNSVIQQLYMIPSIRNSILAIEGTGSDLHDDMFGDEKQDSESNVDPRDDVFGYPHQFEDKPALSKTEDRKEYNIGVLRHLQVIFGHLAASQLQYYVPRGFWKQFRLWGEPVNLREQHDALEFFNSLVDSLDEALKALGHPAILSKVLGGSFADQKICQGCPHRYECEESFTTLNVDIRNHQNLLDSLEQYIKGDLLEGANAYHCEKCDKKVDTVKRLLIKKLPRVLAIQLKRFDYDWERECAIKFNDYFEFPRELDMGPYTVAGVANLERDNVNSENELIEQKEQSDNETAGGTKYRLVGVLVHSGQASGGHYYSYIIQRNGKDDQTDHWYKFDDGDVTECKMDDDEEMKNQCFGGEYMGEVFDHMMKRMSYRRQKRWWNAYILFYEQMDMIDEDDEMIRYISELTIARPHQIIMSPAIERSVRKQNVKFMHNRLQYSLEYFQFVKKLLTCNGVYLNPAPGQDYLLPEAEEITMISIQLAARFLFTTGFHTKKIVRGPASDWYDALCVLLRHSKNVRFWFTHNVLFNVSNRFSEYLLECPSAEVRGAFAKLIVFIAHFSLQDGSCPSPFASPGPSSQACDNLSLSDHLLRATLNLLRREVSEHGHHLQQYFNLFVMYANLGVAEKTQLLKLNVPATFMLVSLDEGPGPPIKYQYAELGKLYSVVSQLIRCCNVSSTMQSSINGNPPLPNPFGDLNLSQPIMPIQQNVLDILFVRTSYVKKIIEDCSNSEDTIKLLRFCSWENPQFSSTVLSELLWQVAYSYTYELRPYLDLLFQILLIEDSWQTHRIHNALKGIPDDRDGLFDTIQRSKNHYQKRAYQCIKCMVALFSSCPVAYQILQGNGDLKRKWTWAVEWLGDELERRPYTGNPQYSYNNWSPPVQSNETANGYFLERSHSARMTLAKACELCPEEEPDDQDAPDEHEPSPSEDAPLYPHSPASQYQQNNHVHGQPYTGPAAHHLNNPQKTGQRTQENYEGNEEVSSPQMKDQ

| Compound | log2 ratio of Biotin-Ahx-Ub-VS probe labelling [1] | log2 ratio of Biotin-Ahx-Ub-VS probe labelling [2] | log2 ratio of Biotin-Ahx-Ub-VS probe labelling [3] | log2 ratio of Biotin-Ahx-Ub-VS probe labelling [4] | log2 ratio of Biotin-Ahx-Ub-VS probe labelling [5] | log2 ratio of Biotin-Ahx-Ub-VS probe labelling [6] | log2 ratio of Biotin-Ahx-Ub-VS probe labelling [7] |
| --- | --- | --- | --- | --- | --- | --- | --- |
| Cc1cccc(NC(=O)CCl)c1C | -0.281 | -0.431 | -0.156 | -0.703 | -0.325 | -0.414 | -0.291 |
| Cc1cc(Cl)ccc1NC(=O)CCl | 0.519 | -0.115 | -0.142 | -0.396 | -0.193 | -0.477 | -0.175 |
| Cc1c(C#N)c(NC(=O)CCl)n(Cc2ccco2)c1C | -0.255 | -0.349 | -0.169 | -2.48 (active) | -0.304 | -0.313 | -0.0342 |
| O=C(CCl)NCc1ccc(N2CCOCC2)nc1 | -0.134 | -0.0382 | -0.374 | -0.316 | -0.162 | -0.475 | -0.207 |
| C[C@@H](NC(=O)CCl)c1cccc(C#N)c1 | -0.38 | 0.045 | -0.157 | -0.912 | -0.136 | -0.111 | -0.0878 |
| Cc1cccn2cc(CCNC(=O)CCl)nc12.Cl | -0.143 | -0.122 | -0.0486 | -0.332 | -0.379 | -0.18 | -0.095 |
| CN1c2ccccc2C(NC(=O)CCl)CS1(=O)=O (centres undefined) | -0.0151 | -0.0186 | -0.275 | -2.63 (active) | -0.164 | -0.46 | -0.0718 |
| CC(C)n1nccc1NC(=O)CCl | -0.0553 | 0.033 | -0.201 | -1.34 (active) | -0.152 | -0.9 | 0.0661 |
| Cc1nc(CC2CCN(C(=O)CCl)CC2)no1 | -0.771 | -0.658 | -0.786 | -1.04 (active) | -0.59 | -0.834 | -0.679 |
| O=C(CCl)N1CCC2(CCC(O)CC2)CC1 | 0.0905 | 0.0738 | -0.238 | -0.64 | -0.118 | -0.316 | 0.0256 |
| O=C(CCl)Nc1cc2c(cc1Cl)OCCCO2 | 0.443 | 0.0196 | 0.0208 | -0.506 | -0.0168 | -0.0467 | 0.361 |
| Cc1ccn2cc(CNC(=O)CCl)nc2c1.Cl | 0.237 | -0.0387 | -0.599 | -0.359 | -0.141 | -0.262 | 0.0926 |
| N#Cc1ccccc1N1CCN(C(=O)CCl)CC1 | -0.534 | -0.515 | -0.687 | -1.29 (active) | -0.617 | -2.22 (active) | -0.448 |
| CC(NC(=O)CCl)c1noc(Cc2ccccc2)n1 (centres undefined) | -0.447 | -0.0798 | -0.347 | -0.443 | -0.534 | -0.904 | -0.247 |
| CN1C(=O)c2ccc(NC(=O)CCl)cc2C1=O | -0.092 | -0.0657 | -0.265 | -1.43 (active) | -0.23 | -0.559 | -0.0267 |
| O=C(CCl)N1CCC(c2ccn[nH]2)C1 (centres undefined) | -0.147 | -0.136 | -0.179 | -0.464 | -0.282 | -0.767 | 0.0756 |
| CCN(C(=O)CCl)C1CCS(=O)(=O)C1 (centres undefined) | 0.545 | -0.0519 | 0.00795 | -0.222 | -0.211 | -0.289 | 0.133 |
| Cc1noc(C)c1CNC(=O)CCl | -0.346 | -0.582 | -0.715 | -1.28 (active) | -0.835 | -1.01 (active) | -0.752 |
| Cl.O=C(CCl)N1CCn2cncc2C1 | -0.138 | -0.251 | -0.246 | -0.433 | -0.128 | -0.182 | -0.133 |
| O=C(CCl)Nc1ccc(N2CCCC2=O)cc1 | -0.208 | 0.297 | 0.165 | 0.0701 | 0.00543 | -0.752 | 0.137 |
| O=C(CCl)N1CCCCC12CCOCC2 | -0.561 | -0.343 | -0.414 | -0.444 | -0.444 | -0.517 | -0.518 |
| O=C(CCl)Nc1ccc2c(c1)OC(F)(F)O2 | -0.0305 | 0.0816 | -0.375 | -0.815 | -0.115 | -0.637 | -0.0381 |
